{"source": "the supplement of paper PMC10849652", "note": "Targets with a hit are over-represented here; the source holds about 8,800 in all. About 0.5% of all pairs of compound and target were hits.", "data": [{"compound": "CN1CCN(CCOc2cc(OC3CCOCC3)c3c(Nc4c(Cl)ccc5c4OCO5)ncnc3c2)CC1 [saracatinib]", "test": "log2 fold change, soluble protein after heating vs DMSO (PISA); higher = thermal stabilisation; K562 lysate, 10 uM; active = over 0.2 and 3.5 SD of the protein, either way, in both replicates (recomputed)", "procedure,_shortened": "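Pellets of K562 cells were dounce-homogenised in PBS pH 7.4 with 1 mM MgCl2, and the crude extract was held at 1 mg/mL protein for a 30 min treatment with 10 μM compound. Aliquots were heated for 3 min over 48°C-58°C and pooled before NP-40 was added to 0.5% at 4°C. The supernatant from 21,000xg for 90 min was quantified by TMTpro 16plex LC-MS/MS with channel sums equalised. Values are reported from duplicates as log-two fold change in thermal stability relative to solvent controls.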", "values": [{"target": "ORC2 (UniProt Q13416)", "sequence (Q13416 whole entry, looked up)": "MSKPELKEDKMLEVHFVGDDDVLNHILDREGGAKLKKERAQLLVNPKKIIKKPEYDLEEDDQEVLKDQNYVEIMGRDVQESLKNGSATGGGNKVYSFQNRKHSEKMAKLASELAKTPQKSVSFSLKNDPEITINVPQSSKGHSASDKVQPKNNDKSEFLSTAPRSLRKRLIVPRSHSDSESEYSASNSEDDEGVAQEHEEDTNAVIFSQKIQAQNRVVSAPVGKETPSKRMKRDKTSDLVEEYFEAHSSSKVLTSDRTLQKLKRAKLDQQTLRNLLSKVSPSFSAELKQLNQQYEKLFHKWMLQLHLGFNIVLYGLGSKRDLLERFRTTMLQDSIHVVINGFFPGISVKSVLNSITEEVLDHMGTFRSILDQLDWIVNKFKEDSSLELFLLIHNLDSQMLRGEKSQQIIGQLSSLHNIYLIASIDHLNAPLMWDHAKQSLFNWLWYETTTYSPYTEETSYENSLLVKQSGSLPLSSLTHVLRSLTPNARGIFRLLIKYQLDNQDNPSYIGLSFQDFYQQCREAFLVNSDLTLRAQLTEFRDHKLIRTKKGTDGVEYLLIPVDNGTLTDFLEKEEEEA", "log2 fold change": "0.007 (inactive)"}, {"target": "NIPSNAP3A (UniProt Q9UFN0)", "sequence (Q9UFN0 whole entry, looked up)": "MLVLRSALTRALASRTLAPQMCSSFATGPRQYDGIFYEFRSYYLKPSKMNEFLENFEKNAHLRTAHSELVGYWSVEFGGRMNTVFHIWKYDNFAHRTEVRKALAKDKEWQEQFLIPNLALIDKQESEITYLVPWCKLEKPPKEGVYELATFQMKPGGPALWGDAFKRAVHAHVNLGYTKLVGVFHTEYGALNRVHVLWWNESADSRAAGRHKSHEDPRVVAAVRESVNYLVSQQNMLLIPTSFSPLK", "log2 fold change": "-0.002 (inactive)"}, {"target": "N6AMT1 (UniProt Q9Y5N5)", "log2 fold change": "0.019 (inactive)"}, {"target": "OTUD7B (UniProt Q6GQQ9)", "log2 fold change": "0.015 (inactive)"}, {"target": "MSH2 (UniProt P43246)", "log2 fold change": "0 (inactive)"}, {"target": "MRPL53 (UniProt Q96EL3)", "log2 fold change": "-0.003 (inactive)"}, {"target": "NFKBIE (UniProt O00221)", "log2 fold change": "-0.123 (inactive)"}, {"target": "NCAPH2 (UniProt Q6IBW4)", "sequence (Q6IBW4 whole entry, looked up)": "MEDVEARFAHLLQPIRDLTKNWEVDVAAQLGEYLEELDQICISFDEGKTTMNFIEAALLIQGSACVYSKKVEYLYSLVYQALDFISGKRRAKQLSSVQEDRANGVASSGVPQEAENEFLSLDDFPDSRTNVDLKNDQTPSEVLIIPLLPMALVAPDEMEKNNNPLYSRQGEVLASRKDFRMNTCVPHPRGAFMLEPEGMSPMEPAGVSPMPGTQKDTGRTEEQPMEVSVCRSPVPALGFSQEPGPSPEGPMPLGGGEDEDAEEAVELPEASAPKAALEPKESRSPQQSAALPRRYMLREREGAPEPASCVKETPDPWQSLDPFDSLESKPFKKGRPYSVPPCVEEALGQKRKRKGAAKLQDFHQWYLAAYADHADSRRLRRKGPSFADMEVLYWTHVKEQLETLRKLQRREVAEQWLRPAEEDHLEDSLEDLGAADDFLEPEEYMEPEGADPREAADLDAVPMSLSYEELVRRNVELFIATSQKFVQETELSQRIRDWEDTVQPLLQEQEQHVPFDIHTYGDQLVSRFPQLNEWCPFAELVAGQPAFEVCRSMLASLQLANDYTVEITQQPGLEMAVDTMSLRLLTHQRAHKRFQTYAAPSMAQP", "log2 fold change": "0.001 (inactive)"}, {"target": "MRPS18A isoform 2 (UniProt Q9NVS2)", "log2 fold change": "-0.042 (inactive)"}, {"target": "NOB1 (UniProt Q9ULX3)", "sequence (Q9ULX3 whole entry, looked up)": "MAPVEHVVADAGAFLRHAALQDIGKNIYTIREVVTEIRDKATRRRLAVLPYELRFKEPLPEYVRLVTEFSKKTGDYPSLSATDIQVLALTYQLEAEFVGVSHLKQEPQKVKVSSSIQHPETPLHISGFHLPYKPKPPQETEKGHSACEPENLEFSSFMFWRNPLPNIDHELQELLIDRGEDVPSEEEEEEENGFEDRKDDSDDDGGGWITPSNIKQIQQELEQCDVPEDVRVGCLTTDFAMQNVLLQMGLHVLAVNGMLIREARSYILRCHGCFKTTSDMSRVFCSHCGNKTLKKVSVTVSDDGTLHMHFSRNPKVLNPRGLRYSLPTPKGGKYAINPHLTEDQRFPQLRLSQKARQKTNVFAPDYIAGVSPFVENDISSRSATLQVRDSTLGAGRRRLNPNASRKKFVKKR", "log2 fold change": "0.018 (inactive)"}, {"target": "NCAPG2 (UniProt Q86XI2)", "sequence (Q86XI2 whole entry, looked up)": "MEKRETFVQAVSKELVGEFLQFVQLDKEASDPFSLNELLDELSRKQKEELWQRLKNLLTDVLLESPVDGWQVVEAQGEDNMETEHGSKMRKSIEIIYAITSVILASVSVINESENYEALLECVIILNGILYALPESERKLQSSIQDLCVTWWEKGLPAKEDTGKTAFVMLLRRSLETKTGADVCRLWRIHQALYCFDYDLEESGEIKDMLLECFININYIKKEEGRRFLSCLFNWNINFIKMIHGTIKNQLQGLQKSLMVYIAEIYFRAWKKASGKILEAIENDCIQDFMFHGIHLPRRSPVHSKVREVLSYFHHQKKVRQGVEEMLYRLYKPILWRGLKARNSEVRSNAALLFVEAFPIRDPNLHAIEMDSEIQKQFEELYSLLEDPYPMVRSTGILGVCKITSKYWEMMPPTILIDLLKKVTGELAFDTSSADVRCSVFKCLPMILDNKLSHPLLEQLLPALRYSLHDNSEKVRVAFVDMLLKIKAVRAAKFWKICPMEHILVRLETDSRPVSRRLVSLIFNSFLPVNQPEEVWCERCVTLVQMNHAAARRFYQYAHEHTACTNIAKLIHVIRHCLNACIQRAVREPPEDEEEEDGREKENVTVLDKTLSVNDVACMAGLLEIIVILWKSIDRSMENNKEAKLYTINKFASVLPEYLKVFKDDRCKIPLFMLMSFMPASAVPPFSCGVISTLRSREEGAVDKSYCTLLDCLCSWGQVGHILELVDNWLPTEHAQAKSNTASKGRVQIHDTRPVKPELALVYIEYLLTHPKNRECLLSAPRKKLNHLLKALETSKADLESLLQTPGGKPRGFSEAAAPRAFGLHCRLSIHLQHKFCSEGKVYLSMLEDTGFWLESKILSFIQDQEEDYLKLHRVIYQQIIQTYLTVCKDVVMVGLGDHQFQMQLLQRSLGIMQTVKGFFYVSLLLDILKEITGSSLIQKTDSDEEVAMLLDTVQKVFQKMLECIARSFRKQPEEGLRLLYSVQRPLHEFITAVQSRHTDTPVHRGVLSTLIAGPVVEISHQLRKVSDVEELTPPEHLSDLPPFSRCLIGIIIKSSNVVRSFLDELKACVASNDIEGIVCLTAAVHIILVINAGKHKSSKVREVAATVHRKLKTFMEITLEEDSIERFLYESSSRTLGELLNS", "log2 fold change": "0.027 (inactive)"}, {"target": "NUMB (UniProt P49757)", "log2 fold change": "0.024 (inactive)"}, {"target": "OARD1 (UniProt Q9Y530)", "log2 fold change": "0.006 (inactive)"}, {"target": "NF1 (UniProt P21359)", "log2 fold change": "0.001 (inactive)"}, {"target": "NTMT1 (UniProt Q9BV86)", "sequence (Q9BV86 whole entry, looked up)": "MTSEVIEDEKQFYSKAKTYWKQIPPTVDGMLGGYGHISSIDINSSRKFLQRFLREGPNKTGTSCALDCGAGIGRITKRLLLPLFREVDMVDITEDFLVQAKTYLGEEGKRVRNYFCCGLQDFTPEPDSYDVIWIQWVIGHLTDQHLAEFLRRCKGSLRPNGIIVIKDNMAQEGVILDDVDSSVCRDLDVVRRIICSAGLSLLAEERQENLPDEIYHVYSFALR", "log2 fold change": "0.008 (inactive)"}, {"target": "MYD88 isoform 6 (UniProt Q99836)", "log2 fold change": "0.009 (inactive)"}, {"target": "NUSAP1 (UniProt Q9BXS6)", "log2 fold change": "0.019 (inactive)"}, {"target": "MVB12A (UniProt Q96EY5)", "log2 fold change": "0.015 (inactive)"}, {"target": "NAT1 (UniProt P18440)", "log2 fold change": "-0.001 (inactive)"}, {"target": "MSH3 (UniProt P20585)", "sequence (P20585 whole entry, looked up)": "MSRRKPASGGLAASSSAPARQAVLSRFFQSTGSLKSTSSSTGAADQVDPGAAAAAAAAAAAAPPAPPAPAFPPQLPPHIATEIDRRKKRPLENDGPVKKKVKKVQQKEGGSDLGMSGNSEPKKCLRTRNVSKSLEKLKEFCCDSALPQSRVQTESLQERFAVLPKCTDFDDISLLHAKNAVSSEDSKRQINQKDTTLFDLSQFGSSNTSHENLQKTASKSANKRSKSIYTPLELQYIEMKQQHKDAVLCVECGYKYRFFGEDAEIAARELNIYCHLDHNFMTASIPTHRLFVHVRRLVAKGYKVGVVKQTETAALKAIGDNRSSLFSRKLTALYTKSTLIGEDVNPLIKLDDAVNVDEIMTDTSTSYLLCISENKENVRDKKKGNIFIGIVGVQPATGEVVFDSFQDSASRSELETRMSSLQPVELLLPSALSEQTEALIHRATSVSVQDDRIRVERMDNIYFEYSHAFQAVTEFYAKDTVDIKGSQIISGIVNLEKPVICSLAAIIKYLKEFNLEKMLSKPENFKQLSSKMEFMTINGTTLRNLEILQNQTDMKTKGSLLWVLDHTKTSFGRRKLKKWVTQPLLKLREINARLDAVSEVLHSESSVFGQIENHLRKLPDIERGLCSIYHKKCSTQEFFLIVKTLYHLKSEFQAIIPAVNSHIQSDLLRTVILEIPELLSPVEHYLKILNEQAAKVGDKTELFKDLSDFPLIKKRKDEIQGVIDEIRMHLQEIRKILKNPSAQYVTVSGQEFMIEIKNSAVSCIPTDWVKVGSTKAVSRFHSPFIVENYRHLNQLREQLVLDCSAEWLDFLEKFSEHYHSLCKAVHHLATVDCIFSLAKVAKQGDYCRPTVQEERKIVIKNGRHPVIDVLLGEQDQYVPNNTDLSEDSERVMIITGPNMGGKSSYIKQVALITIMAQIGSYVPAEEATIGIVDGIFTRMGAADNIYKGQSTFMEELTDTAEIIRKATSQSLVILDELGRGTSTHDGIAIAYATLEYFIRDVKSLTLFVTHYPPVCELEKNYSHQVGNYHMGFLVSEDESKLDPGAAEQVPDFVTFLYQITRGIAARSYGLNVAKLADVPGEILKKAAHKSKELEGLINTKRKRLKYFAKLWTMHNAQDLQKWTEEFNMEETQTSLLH", "log2 fold change": "0.038 (inactive)"}, {"target": "NCK1 (UniProt P16333)", "log2 fold change": "0.015 (inactive)"}, {"target": "NGLY1 (UniProt Q96IV0)", "sequence (Q96IV0 whole entry, looked up)": "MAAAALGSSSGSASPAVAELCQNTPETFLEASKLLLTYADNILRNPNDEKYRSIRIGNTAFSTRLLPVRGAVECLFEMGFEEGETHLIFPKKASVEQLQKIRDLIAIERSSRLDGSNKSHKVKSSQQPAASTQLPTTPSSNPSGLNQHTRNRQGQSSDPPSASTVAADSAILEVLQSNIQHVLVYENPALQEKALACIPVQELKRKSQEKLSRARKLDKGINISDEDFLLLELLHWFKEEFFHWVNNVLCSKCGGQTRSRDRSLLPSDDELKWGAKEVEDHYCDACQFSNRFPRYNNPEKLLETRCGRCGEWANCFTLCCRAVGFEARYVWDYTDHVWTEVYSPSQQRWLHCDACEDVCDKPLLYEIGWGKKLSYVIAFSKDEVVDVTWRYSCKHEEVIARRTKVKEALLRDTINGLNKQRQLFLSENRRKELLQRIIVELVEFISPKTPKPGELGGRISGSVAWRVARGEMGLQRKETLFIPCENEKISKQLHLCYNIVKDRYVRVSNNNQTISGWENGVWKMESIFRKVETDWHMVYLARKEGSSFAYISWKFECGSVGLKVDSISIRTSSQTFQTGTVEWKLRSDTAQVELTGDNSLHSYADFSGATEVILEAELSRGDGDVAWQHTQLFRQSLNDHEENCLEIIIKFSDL", "log2 fold change": "0.013 (inactive)"}, {"target": "NOA1 (UniProt Q8NC60)", "log2 fold change": "0.016 (inactive)"}, {"target": "NUB1 (UniProt Q9Y5A7)", "log2 fold change": "-0.009 (inactive)"}]}]}
